Laboratory results reported in ChEMBL document CHEMBL3988442, “University of Dundee, Small-Polar-MMV Screening Library” (2021).

Species on record: Homo sapiens
Experiment: To identify inhibition of the IFN signalling (Jak-Stat) pathway via expression of an eGFP reporter gene under the control of an IFN-stimulated response element (ISRE) containing MxA promoter.
Assay type: functional
Parameters: scale not given: direction of the effect not stated beside the values
Conditions: 30 µM

| SMILES | Percent Effect |
| --- | --- |
| c1cnn(CC2CCCCN2Cc2cn3ccsc3n2)c1 (stereo not given) | 15.8% |
| CN(Cc1nnc(-c2ccco2)o1)C1CCCN(c2cccnn2)C1 (stereo not given) | 30.2% |
| O=C(NCCn1nc2ccccn2c1=O)c1cccc2[nH]ncc12 | 13.6% |
| Cc1nc(CN2CCCC(CCc3c(F)cccc3F)C2)c[nH]1 (stereo not given) | 18.7% |
| CC(C)CN1C[C@@H]2CN(C(=O)[C@H]3CCCO3)C[C@@H]2C1=O | 7.85% |
| CC(NC(=O)NCCCn1cncn1)c1ccccc1Cl (stereo not given) | 13.4% |
| Cc1[nH]ccc1C(=O)N1CCCC(c2nccn2Cc2cscn2)C1 (stereo not given) | 8.11% |
| CCn1cc2c(n1)C(COC)CN(Cc1ccccn1)C2 (stereo not given) | 34.2% |
| O=C1CCCc2nccc(-c3ccccc3)c21 | 9.37% |
| c1ccc(OCc2nnc3n2CCN(CC2CCOCC2)C3)nc1 | -3.47% |
| CN(C)CC1CN(Cc2ccsc2)Cc2nccn2C1 (stereo not given) | -9.26% |
| CCOc1c(Cl)cccc1NCc1cc(C)on1 | 25.9% |
| O=C(NCc1cc[nH]n1)NCC(c1ccc(F)cc1)N1CCOCC1 (stereo not given) | 8.57% |
| CCc1nccn1C1CCCN(C(=O)c2csc(NC(C)=O)n2)C1 (stereo not given) | -1.12% |
| Cc1ccc(C(=O)N2CCC3(CC2)CCN(CCN(C)C)C3=O)cn1 | 11.3% |
| Cc1ccc(C(=O)N2CCN(Cc3ccsc3)CC2)n1C | -8.24% |
| CS(=O)(=O)NCc1cc2n(n1)CCCN(Cc1cccc(C#N)c1)C2 | 18.6% |
| O=C(NCC1CC1)C1CCC2(CCN(C(=O)c3ccccn3)CC2)O1 (stereo not given) | 9.93% |
| O=C(NCc1cc[nH]n1)N(CCCO)C1CCc2ccccc21 (stereo not given) | 1.81% |
| CCC(NC(=O)CC(F)(F)F)c1ccccc1OCC(=O)N1CCCC1 (stereo not given) | -7.93% |

| SMILES | Percent Effect |
| --- | --- |
| CNC(=O)c1cccnc1Oc1ccccc1 | 10% |
| O=C(CSc1ccc(F)c(F)c1)NS(=O)(=O)c1ccc2c(c1)OCCO2 | 12.6% |
| CCSCCC(=O)NS(=O)(=O)c1ccc2c(c1)OCCO2 | 9.19% |
| CC1CCCCN1Cc1ccc(-c2ccccc2C(=O)O)cc1 (stereo not given) | 12.3% |
| Cc1noc(C)c1C(=O)N1CC[C@H]2C[C@@H](c3nccs3)O[C@@H]2C1 | -13.4% |
| Cn1ccc(CN2CCC(NC(=O)Cc3ccccc3)CC2)cc1=O | -7.1% |
| O=S(=O)(c1ccccc1)N1CCCCC1c1cc[nH]n1 (stereo not given) | 19.2% |
| COCCN(C)C[C@@H]1CCC[C@@H]2CN(c3cc(OC)ncn3)C[C@@H]21 | 11.6% |
| CC(C)NC(=O)N1CCN(Cc2ccccn2)CC2(CC(=O)N(C)C2)C1 (stereo not given) | 13.5% |
| CCn1nc(C)c(CCNC(=O)C2CCCN(C(=O)N(C)C)C2)c1C (stereo not given) | 8.52% |
| Cc1cccc(C(=O)N2CCCN(Cc3cnn(C)c3)CC2)n1 | 13.4% |
| COCCC(=O)N1CCn2c(COCC3CC3)cnc2C1C (stereo not given) | -4.92% |
| c1ccc(CNC2CCc3ncnn3C2)nc1 (stereo not given) | 30.1% |
| COCCOc1cccc(C(=O)N2CCCC(n3ccnc3C)C2)c1 (stereo not given) | 1.8% |
| CC(C)N(Cc1nc2c(cnn2C)c(=O)[nH]1)c1ccccc1 | 7.17% |
| Cc1nc(CN2CCCC(CCc3ccc(F)cc3F)C2)c[nH]1 (stereo not given) | -3.62% |
| COCC(C)N(C)C(=O)c1nc(S(C)(=O)=O)n2ccccc12 (stereo not given) | 24.6% |
| Cc1ccccc1N1CC2(CCN(S(=O)(=O)c3cccs3)C2)CC1=O (stereo not given) | 10.2% |
| Cc1ccc(CN2CCCn3c(nc(Cn4cncn4)cc3=O)C2)s1 | -3.95% |
| Cc1ccc2oc(C(=O)N3CCc4nnc(N(C)C)cc4C3)cc2n1 | 4.8% |
